# An excerpt weighted towards active compounds, which were near 9.5% of everything screened.
# Tau FP inhib = tau fibrillization inhibition (FP); P10636; K18 P301L tau heparin fibrillization, Alexa594 FP, 6 h; Potency, µM (series often up to 57.7 µM), most hits filed as inhibitors; 280,000 compounds, 0.39% hits; note: nearly all actives have a fitted effect of over 55% in size
#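 Recombinant K18 P301L […], labeled with Alexa 594 at 0.24 uM over 15 uM unlabeled; heparin inducer 20 uM final; 37 C, 6 hr; FP endpoint.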
# NPSR antag = blocks cAMP signaling of the human neuropeptide S receptor | 220,000 compounds, 1% hits | Potency, µM (top dose mostly 38.3 µM), usual class: inhibitors | Q6W5P4 | CHO-NPSR cells, cAMP TR-FRET, antagonist mode; note: nearly all actives have a fitted effect of over 50% in size
# Target sequence (Q6W5P4 whole entry, looked up): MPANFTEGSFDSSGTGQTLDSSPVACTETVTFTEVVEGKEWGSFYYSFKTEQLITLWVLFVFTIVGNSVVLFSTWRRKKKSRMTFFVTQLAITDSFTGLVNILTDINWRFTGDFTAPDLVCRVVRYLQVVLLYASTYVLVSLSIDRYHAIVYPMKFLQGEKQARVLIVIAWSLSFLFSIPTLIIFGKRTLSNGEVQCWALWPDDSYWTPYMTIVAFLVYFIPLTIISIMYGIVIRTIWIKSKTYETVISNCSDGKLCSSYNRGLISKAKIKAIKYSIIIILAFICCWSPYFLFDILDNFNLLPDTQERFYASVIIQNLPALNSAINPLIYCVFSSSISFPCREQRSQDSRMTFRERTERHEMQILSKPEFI
# ALDH1A1 block = ALDH1A1 (human) enzyme inhibition. P00352. Purified ALDH1A1, NADH fluorescence, propionaldehyde substrate. Potency, µM (highest dose often 75.3 µM), actives largely listed as inhibitors. 220,000 compounds, 7.3% hits. AID 1030; active = well fitted inhibition curve with a large enough effect, not every such curve was filed as active; inconclusive = small, poorly fitted or top-dose-only effect, or another doubt; inactive = no such curve, though single readings can be large or run the other way
# HPGD inh = inhibitors of human 15-hydroxyprostaglandin dehydrogenase (HPGD); P15428; purified HPGD, NADH fluorescence kinetic, PGE2 substrate; Potency, µM, usual class: inhibitors; 150,000 compounds, 4.3% hits; AID 894; active = well fitted inhibition curve with a large enough effect, not every such curve was filed as active; inconclusive = small, poorly fitted or top-dose-only effect, or another doubt; inactive = no such curve, though single readings can be large or run the other way
# Target sequence (P15428 whole entry, looked up): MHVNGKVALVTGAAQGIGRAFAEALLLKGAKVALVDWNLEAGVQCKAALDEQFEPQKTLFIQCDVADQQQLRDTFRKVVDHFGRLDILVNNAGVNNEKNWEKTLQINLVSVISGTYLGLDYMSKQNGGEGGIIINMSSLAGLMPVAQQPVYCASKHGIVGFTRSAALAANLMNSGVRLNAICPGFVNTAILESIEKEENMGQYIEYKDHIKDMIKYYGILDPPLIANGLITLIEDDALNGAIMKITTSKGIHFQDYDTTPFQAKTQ
#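 20 nM HPGD preincubated 15 min at room temperature with compound in 50 mM Tris-HCl pH 8, 0.01% Tween 20. Started with 1 mM NAD+ and 30 uM prostaglandin E2; NADH fluorescence (360/450 nm) read 5 times over 30-s intervals, last minus first.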
# Tau ThT inhib = inhibitors of human tau fibril formation, thioflavin T binding; recombinant tau K18 P301L, heparin-induced fibrillization, ThT fluorescence; P10636; 270,000 compounds, 2.1% hits; Potency, µM (titrated, usually from 57.4 µM), hits mostly inhibitors; note: nearly all actives have a fitted effect of over 55% in size
#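 In this qHTS, human K18 P301L tau is incubated with compound and heparin for 6 hr at 37 C, and Thioflavin T fluorescence then reports fibril load.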
# Tau fluor cs = counter-screen for tau fibril formation inhibitors | Potency, µM (series often up to 57.7 µM) | AID 1463 | tau K18 P301L (four-repeat tau fragment) Alexa594 fluorescence, heparin fibrillization | 280,000 compounds, 0.93% hits; note: nearly all actives have a fitted effect of over 55% in size
#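 Human K18 P301L tau (15 uM unlabeled plus 0.24 uM Alexa 594-labeled, final) in 100 mM sodium acetate pH 7 was mixed with compound and 20 uM heparin and incubated 6 hr at 37 C.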
# Numbers stand for hits; 0 = inactive; ? = inconclusive; - = no result given; [ ] = dose if it differs, or a comment. Unless noted, calls come from the whole dose curve; as a rule, active = well fitted curve in the direction sought with a large enough effect; inconclusive = small, poorly fitted or top-dose-only effect, or another doubt; inactive = no such curve, though single readings can be large; an effect the other way counts as inactive or inconclusive.
SMILES,Tau FP inhib,NPSR antag,ALDH1A1 block,HPGD inh,Tau ThT inhib,Tau fluor cs
O=C(Nc1ncccn1)c1cc([N+](=O)[O-])cc([N+](=O)[O-])c1,0,0,0,0,0,0
CCCCC(=O)/C=C/n1c(=S)oc2ccccc21,?,0,11µM,?,14µM,0
O=C(/C=C/Nc1cccc(F)c1)c1ccco1,0,0,0,0,?,0
COC(=O)c1cccc(-n2c(CCC(=O)O)ccc2-c2ccc(OC)cc2)c1,0,-,-,-,?,0
CCOC(=O)C1=C(CC)Nc2ccccc2N=C1NC(=O)Nc1ccc(Cl)c(Cl)c1,12.6µM,?,0,0,?,?
COc1ccc(C(=O)CN2C(=O)C(C)(C)Oc3ccc(C(=O)N4CCCCCC4)cc32)cc1,0,?,0,8.91µM,0,0
CCOc1ccc(C2=Cc3cc(OC)c(OC)cc3C(=C(Cl)Cl)O2)cc1,?,0,?,0,18µM,?
Brc1ccc2nc(SCCOc3ccccc3)[nH]c2c1,28µM,-,-,-,?,14µM[quencher]
Cc1ccc(-c2ccc(/C=N/NC(N)=S)o2)cc1,0,6.3µM,-,-,?,0
Cc1ccc(C2Oc3ccccc3C3=C2C(c2cccs2)n2ncnc2N3)cc1 (centres undefined),?,0,11.2µM,0,0,0
Cc1ccc(N/N=C(/Sc2nnnn2-c2ccccc2)C(=O)c2ccccc2)cc1,0,0,3.2µM,0,0,0
CC1=NN(c2ccccc2)C(=O)/C1=C\N1CC(C)OC(C)C1 (centres undefined),0,0,25µM,0,0,0
O=C(CSc1c(F)c(F)cc(F)c1F)Nc1ccc(C2SCCS2)cc1,?,0[7.67 µM],-,-,0,0
COC(=O)c1ccc(NC(=S)N2CCN(Cc3ccc(Cl)cc3)CC2)cc1,0,0,0,39.8µM,?,?
COc1cc2nc(Cl)nc(N3CCOCC3)c2cc1OC,0,0,0,-,0,0
COc1cc(CNCCNC(=O)c2nonc2N)ccc1OCc1ccc(Cl)nc1,0,0,0,-,0,0
CCCCCn1c(CN2CCN(C(=O)OCC)CC2)nc2c1c(=O)[nH]c(=O)n2C,0,0,11.2µM,0,0,0
CN=c1nc(-c2ccccc2)n(-c2ccccc2)s1,?,?,1.4µM,0,22µM,0
NC(=O)CCCCn1ccc(NC(N)=NCC(F)(F)F)n1,0,-,0,0,0,0
N=C1/C(=C\c2coc3ccccc3c2=O)C(=O)N=C2SC=CN12,0,0,-,-,?,0
COc1ccccc1NC(=O)C1=C(C)Nc2nc(CCCO)nn2C1c1cccc(O)c1 (centres undefined),0,-,-,-,0,0
CC1(C)CC(Nc2ccc(Nc3ccccc3)cc2)CC(C)(C)N1,?,0,?,0,?,28.2µM[quencher]
Cn1c(=O)c2c(ncn2CC(=O)N2CCN(C(=O)c3ccco3)CC2)n(C)c1=O,0,0,?,-,0,0
Cc1ccc(CN(Cc2cc3cccc(C)c3[nH]c2=O)C(=S)NCCCN(C)C)cc1,0,0,0,-,0,0
CCOC(=O)C(C)Sc1nc2c(c(=O)[nH]c(=O)n2C)n1CCc1ccccc1 (centres undefined),0,0,12.6µM,0,0,0
SMILES,Tau FP inhib,NPSR antag,ALDH1A1 block,HPGD inh,Tau ThT inhib,Tau fluor cs
COC(=O)C/C=C\[C@@H](C)[C@@H](/C=N\O[C@@H](C)c1cn([C@H](CO)Cc2ccccc2)nn1)NS(=O)(=O)c1ccc(C)cc1,0[11.6 µM],-,0[13.5 µM],-,0[11.5 µM],0[11.6 µM]
CCCC(=O)Nc1ccccc1NC(=O)c1ccc(OC(C)=O)cc1,0,0,0,-,0,0
Cc1ccc(/C=N/NC(=O)CSc2nc3ccccc3s2)o1,0,0,11µM,14µM,0,0
Cc1ccc2[nH]c(=S)cc(C)c2c1,0,0,3.2µM,7.1µM,?,0
CN1CCN(C2=Cc3ccccc3Sc3cc(F)c(F)cc32)CC1,0,?,0,25µM,?,?
Cc1cc(/C=C2/SC(=O)NC2=O)c(C)n1-c1ccc(N2CCOCC2)cc1,0,0,0,8.91µM,0,0
Cc1cccc(NC(=O)C2CCN(S(=O)(=O)c3ccc4c(c3)CCCN4C(=O)C3CCC3)CC2)c1,0,-,-,-,0,0
Cc1ccc(S(=O)(=O)N2CCc3cc(C(=O)NCCc4ccccc4)ccc32)cc1,0,-,-,-,0,0
COc1ccccc1Oc1ccc(S(=O)(=O)NCc2ccccn2)cc1,0,0,0,0,0,0
COc1cccc(NC(=O)Cn2c(=O)n(-c3ccccc3)c(=O)c3ccc(C(=O)NCc4ccc5c(c4)OCO5)cc32)c1,32µM,-,-,-,0,0
O=[N+]([O-])c1ccc(NN=C2c3ccccc3Cc3ccccc32)c([N+](=O)[O-])c1,-,-,0[13.5 µM],0,-,-
O=C(O)c1ccc(CSc2nnnn2C2CCCCC2)cc1,0,0,18µM,0,0,0
CCN(CC)C(=O)C(=O)c1cn(CCOc2ccccc2)c2ccccc12,0,0,?,-,0,0
O=C(O)CC(NS(=O)(=O)c1ccc(Br)s1)c1ccccc1 (centres undefined),0,-,-,-,0,0
COCCOC(=O)c1[nH]c2c(c1C)C(=O)CC(c1ccco1)C2 (centres undefined),0,?,?,0,0,0
Cc1ccc(C2=NOC(=O)/C2=C\C=C\c2ccccc2)cc1,14µM,10µM,3.5µM,-,13µM,?
COCCNC(=O)c1c(N)sc2c1CCCC2,?,0,?,?,28.2µM,0
O=C(CCN1C(=O)C2C3CCC(C3)C2C1=O)Nc1ccc(Br)cc1 (centres undefined),0,0,?,0,0,0
CSc1ccccc1C(=O)Nc1ccccc1C(=O)NC(C)C,0,0,?,-,0,0
C[C@@H]1CCC2[C@](C)(CO)C(O)CC[C@@]2(C)[C@@]12CC[C@](CO)(CCO)O2 (some centres undefined),0,-,0,0,0,0
CCN(CC(=O)Nc1ccc2c(c1)OCO2)Cc1nc2ccccc2c(=O)[nH]1,0,0,?,0,0,0
COc1ccc(C(=O)NC(=S)Nc2ccc3oc(=O)ccc3c2)cc1OC,0,0,0,0,0,0
Cc1cc(C)c(C(CC(=O)c2cccs2)C(C#N)C#N)c(C)c1 (centres undefined),0,0,0,0,25.1µM,0
CCN1C(=O)/C(=C2/C(=O)N3c4c(cc(OC(C)=O)cc42)C(C)=CC3(C)C)SC1=S,0,0,?,0,?,?
CCOc1ccccc1C1C(C(N)=O)=C(C)Nc2nc(-c3cccc(C)c3)nn21 (centres undefined),0,?,20µM,0,?,0

# Compound activity deposited in PubChem by National Center for Advancing Translational Sciences (NCATS).
